Hits are enriched below; roughly 18% of the tested compounds scored in any of these assays.
IL-1B inflam inh: blocks inflammasome-driven IL-1 beta release | actives 4.7% (n = 360,000) | THP-1 LPS/ATP IL-1B secretion, AlphaLISA, 16 h; active compounds read low | AID 743279 | activity change, % at 57.5 µM; in the data active means activity change below about -50%; inconclusive means mostly about -30% to -49%
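THP-1 cells pretreated 1 hr with compounds (up to 57.5 uM final), then stimulated with LPS (250 ng/mL final) plus ATP (1.25 mM final); secreted IL-1B measured by AlphaLISA after 16 hr, decreased signal indicating inhibition.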
LDHA block: blocks human lactate dehydrogenase A. P00338. AID 1347041. activity change, % (values are at about 110 or 230 µM). actives 0.15% (n = 480,000). purified LDHA, NADH/diaphorase-resazurin fluorescence; active compounds read low; in the data active means activity change below about -30%; inconclusive means mostly about -25% to -30%;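 further: plate controls were DMSO wells for no effect and wells without enzyme for full effect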
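Human LDH5 (2 nM) was incubated with 0.06 mM NADH and 0.2 mM pyruvate for 5 min at room temperature in Tris pH 7.4. Remaining NADH was coupled through diaphorase/resazurin, and resorufin fluorescence was read at 0 and 20 min.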
TDP1 cell CPT: DT40-hTDP1 cell growth loss with CPT; chicken DT40 Tdp1-/-;hTDP1 cells + 20 nM CPT, ATP luminescence, 48 h; Potency, µM (top dose mostly 46.2 µM), for the others: at the top dose activity change, negative = growth inhibition, hits mostly inhibitors; actives 12% (n = 420,000); AID 686979; further: potency means the concentration at half of the fitted maximal effect; nearly all actives have a fitted effect of over 55% in size
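Cell growth measured by CellTiter-Glo luminescence after a minimum 48 h, 37 C compound exposure with 20 nM CPT in Tdp1-knockout DT40 cells stably expressing hTDP1, seeded 400/well; qHTS titration format.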
TDP1 cell noCPT: qHTS for Inhibitors of human tyrosyl-DNA phosphodiesterase 1 (TDP1): qHTS in cells in absence of CPT. AID 686978, 2013. Potency, µM (top dose mostly 46.2 µM), inactives show at the highest dose activity change, negative = growth inhibition, actives largely listed as inhibitors. actives 15% (n = 420,000). DT40 Tdp1-/- hTDP1 cells, no CPT, ATP luminescence, 48 h; further: potency means the concentration at half of the fitted maximal effect; nearly all actives have a fitted effect of over 55% in size
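Readout: luminescence from CellTiter-Glo after 30 min in the dark at RT. Cells: DT40 Tdp1-/- with stable hTDP1, 400/well. Exposure: compounds alone, ≥48 hr, 37 °C.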
RORgamma inh: inhibitors of mouse ROR gamma transcriptional activity. actives 5.4% (n = 310,000). Drosophila S2 Gal4-RORgamma UAS-luciferase reporter, 20 h. Potency, µM (series often up to 53.6 µM), without a hit: at the top dose activity change, negative = inhibition, hits mostly inhibitors. AID 2551; further: potency means the concentration at half of the fitted maximal effect; nearly all actives have a fitted effect of over 60% in size
Target sequence (P51450 whole entry, looked up, the tested form may be a part): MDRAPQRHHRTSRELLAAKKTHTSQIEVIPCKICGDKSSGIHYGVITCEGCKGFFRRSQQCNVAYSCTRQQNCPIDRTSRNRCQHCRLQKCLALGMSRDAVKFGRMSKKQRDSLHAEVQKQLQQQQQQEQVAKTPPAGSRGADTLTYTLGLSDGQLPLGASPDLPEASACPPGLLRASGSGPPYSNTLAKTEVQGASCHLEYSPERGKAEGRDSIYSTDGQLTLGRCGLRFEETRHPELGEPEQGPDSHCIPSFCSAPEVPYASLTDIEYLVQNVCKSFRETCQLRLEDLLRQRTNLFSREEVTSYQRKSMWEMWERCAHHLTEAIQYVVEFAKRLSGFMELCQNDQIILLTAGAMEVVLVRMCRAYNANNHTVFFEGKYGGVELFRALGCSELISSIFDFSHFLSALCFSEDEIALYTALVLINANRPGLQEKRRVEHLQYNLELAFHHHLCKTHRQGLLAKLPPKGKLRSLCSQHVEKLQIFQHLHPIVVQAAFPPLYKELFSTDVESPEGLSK
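Using a luciferase readout, inhibitors were identified by reduced reporter activity in Drosophila cells coexpressing a copper-inducible Gal4–ROR gamma fusion and UAS-driven Photinus luciferase, incubated 20 hr after 700 uM copper sulfate.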
VP16 counter: counter-screen for ROR gamma inhibitors: Gal4-VP16 reporter | actives 3.5% (n = 310,000) | AID 2546 | Drosophila S2 Gal4-VP16 UAS-luciferase, luminescence, 20 h | Potency, µM (top dose mostly 53.6 µM), for the others: at the top dose activity, negative = inhibition, hits mostly inhibitors;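 further: Gal4-VP16 expression switched on by copper sulfate through the metallothionein promoter; potency means the concentration at half of the fitted maximal effect; nearly all actives have a fitted effect of over 50% in size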
* = called active by the depositor; [ ] = another dose, or the depositor's remark. Unless noted, the call rests on the fitted dose curve; in most records, active means well fitted curve in the direction sought with a large enough effect; inconclusive means small, poorly fitted or top-dose-only effect, or another doubt; inactive means no such curve, though single readings can be large; an effect the other way counts as inactive or inconclusive. Unless noted, on the % scale 0 is the no-effect control and ±100 the full control effect.

CC(Sc1ccccc1)C(=O)N(Cc1ccco1)c1c(N)n(Cc2ccccc2)c(=O)[nH]c1=O (stereo not given) was read as LDHA block -2.
For COc1cc(/C=N/NC(=O)c2cc(-c3c(C)nn(-c4ccccc4)c3C)n[nH]2)ccc1O the results were IL-1B inflam inh -29, LDHA block -2, TDP1 cell CPT 23µM*, TDP1 cell noCPT inconclusive, RORgamma inh inconclusive and VP16 counter -4%.
For Cc1n[nH]c(C)c1S(=O)(=O)N1CCCC(C(=O)NC2CCCc3ccccc32)C1 (stereo not given) the results were IL-1B inflam inh 6, LDHA block 2, TDP1 cell CPT 21µM*, TDP1 cell noCPT 18µM*, RORgamma inh -19% and VP16 counter inconclusive.
`CN(C(=O)c1ccc(-c2nn(C)c(=O)c3ccccc23)cc1)C1CCCCC1` gave IL-1B inflam inh inconclusive, LDHA block -6, TDP1 cell CPT 13µM*, TDP1 cell noCPT 16µM*, RORgamma inh 15% and VP16 counter -1%.
`CC(C)Nc1nc(Cl)nc(N(C#N)CN2C(=O)c3ccccc3S2(=O)=O)n1` gave IL-1B inflam inh inconclusive, LDHA block 1, TDP1 cell CPT 26µM*, TDP1 cell noCPT 18µM*, RORgamma inh -13% and VP16 counter 17%.
Screening COc1cccc(-n2nnnc2SCC(=O)Nc2ccc(C(C)=O)cc2)c1 returned IL-1B inflam inh 24, LDHA block -3, TDP1 cell CPT 26µM*, TDP1 cell noCPT 23µM*, RORgamma inh 10% and VP16 counter -8%.
`O=C(COC(=O)/C=C/c1ccc(Cl)c(Cl)c1)NC1CCCC1` gave IL-1B inflam inh 20, LDHA block -3, TDP1 cell CPT 3% and TDP1 cell noCPT -12%.
For COc1ccc(/C=C/c2nc3cc(C)ccc3s2)cc1OC the results were LDHA block -1.
`CCOC(=O)C1=C[C@@H](C(C)C)N(S(=O)(=O)c2ccc(C)cc2)[C@H]1c1ccccc1F` gave IL-1B inflam inh -3, LDHA block -5, TDP1 cell CPT inconclusive and TDP1 cell noCPT inconclusive.
Screening Cn1cnc(C(=O)O)c1 returned LDHA block 0.
`O=C(Nc1cccc(C(=O)O)c1)Nc1ccccc1Cl` gave IL-1B inflam inh 12, LDHA block -12, TDP1 cell CPT -8%, TDP1 cell noCPT 2%, RORgamma inh -32% and VP16 counter -10%.
`COc1cccc(NC(=O)CN(C)C(=O)c2ccc(Cl)c(S(=O)(=O)N3CCCCCC3)c2)c1` gave IL-1B inflam inh -19, LDHA block -3, TDP1 cell CPT inconclusive and TDP1 cell noCPT 15µM*.
`CCN1CCN(CC(=O)N2N=C(c3ccc(OC)cc3)CC2c2ccc(OC)cc2)C(=O)C1=O` (stereo not given) gave IL-1B inflam inh -10, LDHA block -6, TDP1 cell CPT -3%, TDP1 cell noCPT 4%, RORgamma inh 24% and VP16 counter -6%.
`CCOc1cc(Br)c(/C=C2/NC(=O)NC2=O)cc1OC` gave LDHA block 6.
For CCOc1ccc(-c2c(=O)n(OCc3ccccn3)c3ccccc3[n+]2[O-])cc1 the results were IL-1B inflam inh -30, LDHA block -7, TDP1 cell CPT 21µM*, TDP1 cell noCPT 12µM*, RORgamma inh -10% and VP16 counter -13%.
Screening COc1nc2ccccc2nc1N1CCC(C(=O)Nc2ccc(C)c(C)c2)CC1 returned LDHA block -9.
Cc1ccc(NC(NC(=O)c2ccccc2C)C(Cl)(Cl)Cl)c(C)c1 (stereo not given) was read as LDHA block 0.
For O=C(COc1ccc(Br)cc1CO)N1CCCc2ccccc21 the results were IL-1B inflam inh -11, LDHA block -5, TDP1 cell CPT -6%, TDP1 cell noCPT 26µM*, RORgamma inh -2% and VP16 counter -8%.
Screening Cc1cc2nc(C3CCCCC3)c(Cc3ccccc3)n2c(C)c1Br returned IL-1B inflam inh 41, LDHA block -5, TDP1 cell CPT inconclusive and TDP1 cell noCPT 23µM*.
CCOC(=O)Cn1nnc2c(sc3nc4c(c(-c5ccc(Cl)cc5)c32)CCC4)c1=O was read as IL-1B inflam inh 6, LDHA block -2, TDP1 cell CPT inconclusive, TDP1 cell noCPT 16µM*, RORgamma inh inconclusive and VP16 counter inconclusive.
Screening COc1ccccc1C1C([N+](=O)[O-])=CC([N+](=O)[O-])=CN1C (stereo not given) returned IL-1B inflam inh -13, LDHA block 18, TDP1 cell CPT inconclusive, TDP1 cell noCPT inconclusive, RORgamma inh inconclusive and VP16 counter 11µM*.
`Cc1cc(Br)ccc1NC(=O)CN1C(=O)C2C3CC(c4ccccc4)C(C3)C2C1=O` (stereo not given) gave IL-1B inflam inh inconclusive, LDHA block 1, TDP1 cell CPT inconclusive, TDP1 cell noCPT 16µM*, RORgamma inh inconclusive and VP16 counter 3%.
Screening Cc1nc2nc(N(Cc3ccc(F)cc3)C(=O)c3ccco3)[nH]n2c(=O)c1C returned LDHA block 1.
`NCCCCCC(N)(C(=O)O)c1ccccc1` (stereo not given) gave LDHA block 11.
`CCCCC(=O)O[C@H]1CC[C@H]2[C@@H]3CCc4cc(O)ccc4[C@H]3CC[C@]12C` gave IL-1B inflam inh 7, LDHA block 5, TDP1 cell CPT inconclusive, TDP1 cell noCPT inconclusive, RORgamma inh 25% and VP16 counter inconclusive.
`COC(=O)c1[nH]c2cc(OC)c(OC)cc2c1NC(=O)c1cccc(OC)c1` gave IL-1B inflam inh inconclusive, LDHA block -3, TDP1 cell CPT inconclusive, TDP1 cell noCPT 21µM*, RORgamma inh 19% and VP16 counter -4%.
`CCc1ccc(CN(C(=O)Nc2cccc(Cl)c2)c2ccccn2)cc1` gave LDHA block -2, TDP1 cell CPT 18µM* and TDP1 cell noCPT inconclusive.
For N#Cc1ccc(-c2cn(-c3ccccc3)c3[n+]2CCCS3)cc1 the results were IL-1B inflam inh 13, LDHA block -4, TDP1 cell CPT 5%, TDP1 cell noCPT -23%, RORgamma inh -8% and VP16 counter 7%.

From PubChem
